Results published in PubChem BioAssay (NCATS).
Inconclusive results are not listed. The source made the active and inactive calls. Unless noted, the call rests on the fitted dose curve; in most records, active means well fitted curve in the direction sought with a large enough effect; inconclusive means small, poorly fitted or top-dose-only effect, or another doubt; inactive means no such curve, though single readings can be large; an effect the other way counts as inactive or inconclusive.

Assays:
[1] = Confirmatory qHTS for small molecule stabilizers of the endoplasmic reticulum resident proteome: Secreted ER Calcium Modulated Protein (SERCaMP) assay (AID 1508628); further: series mostly up to about 76 µM; on the % scale 0 is the no-effect control and ±100 the full control effect; nearly all actives have a fitted effect of over 40% in size
How it was run: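 SH-SY5Y cells stably expressing GLuc-SERCaMP, treated 16 h with compound (primary 1.53, 7.67, 38.3 uM; confirmation 11 concentrations, up to 76.6 uM), then 100 nM thapsigargin for 4 h. Secreted Gaussia luciferase in medium read by coelenterazine luminescence.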

[2] = Cell Viability qHTS for small molecule stabilizers of the endoplasmic reticulum resident proteome (AID 1508629); settings: cell viability counter-screen, 100 nM thapsigargin for final 4 h;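 further: potency means the concentration at half of the fitted maximal effect; compound exposure about 46 h in total before the viability read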
[3] = target: Cytochrome P450 2D6 (Homo sapiens) (UniProt P10635); experiment: qHTS Assay for Inhibitors and Substrates of Cytochrome P450 2D6 (AID 891); further: potency means the concentration at half of the fitted maximal effect; nearly all actives have a fitted effect of over 60% in size
How it was run: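 Human CYP2D6 (5 nM) with 30 uM Luciferin-ME EGE (at Km) in 100 mM KPO4, compound preincubated 10 min, then NADPH regeneration system for 60 min at room temperature. Luciferin read by luminescence; normalized to 1.43 uM quinidine.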

[4] = target: Rap guanine nucleotide exchange factor 4 (Homo sapiens) (UniProt Q8WZA2); experiment: Confirmatory qHTS for antagonist of cAMP-regulated guanine nucleotide exchange factor 4 (EPAC2) (AID 1645885); further: potency means the concentration at half of the fitted maximal effect; nearly all actives have a fitted effect of over 25% in size
[5] = Validation of Assay for Modulators of Lamin A Splicing (AID 1459; active means well fitted curve in the direction sought with a large enough effect in the signal ratio; the % refers to the signal ratio;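 further: cells exposed to compound for two days before reading; 0% is about no effect; ratio rise marks activators and ratio drop marks inhibitors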)
How it was run: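 S3 HeLa stably expressing lamin A-EGFP splicing minigene and DsRed2, 600 cells/well in Opti-MEM with 2% FBS, treated 48 h at 37C; laser-scanning cytometry gives GFP/RFP total intensity ratio; ancitabine positive control, 0.5% DMSO vehicle.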

[6] = target: DNA repair nuclease/redox regulator APEX1 (Homo sapiens) (UniProt P27695); experiment: qHTS Validation Assay for Inhibitors of the Human Apurinic/apyrimidinic Endonuclease 1 (APE1) (AID 1705;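 further: TAMRA fluorescence gain over two minutes as APE1 cuts a quenched THF abasic duplex; series mostly up to about 57 µM; on the % scale 0 is the no-effect control and ±100 the full control effect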)
How it was run: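 Fluorogenic double-stranded THF abasic-site substrate (5'-TAMRA/3'-BHQ-2), 50 nM final. Enzyme preincubated with compound 15 min at room temperature, then substrate added. Kinetic fluorescence (ex 525/em 598 nm) read three times at 60 s intervals; activity taken as third-minus-first read difference.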

[7] = Counterscreen for APE1 Inhibitors: Fluorescent Dye Displacement Validation Assay (AID 1707);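 further: plate controls were ThO with dsDNA and no compound for no effect and ThO without dsDNA for full effect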
How it was run: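 Thiazole Orange (250 nM) bound to 50 nM TAMRA-labelled dsDNA with tetrahydrofuran abasic site; displacement by DNA-binding compounds lowers fluorescence. Buffer 50 mM Tris-HCl pH 7.5, 50 mM NaCl, 2 mM MgCl2, 0.01% Tween-20; endpoint read at 480/540 nm.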

[8] = qHTS for differential inhibitors of proliferation of Plasmodium falciparum line 7G8 (AID 1815);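 further: potency means the concentration at half of the fitted maximal effect; parasite growth measured after three days of incubation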
[9] = qHTS for differential inhibitors of proliferation of Plasmodium falciparum line D10 (AID 1877);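 further: parasites grown with compound for 72 h before DNA staining; plate controls were vehicle wells for no effect and reference inhibitor wells for full effect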
[10] = qHTS for differential inhibitors of proliferation of Plasmodium falciparum line Dd2 (AID 1882); settings: Potency: Plasmodium falciparum Dd2 proliferation inhibition;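 further: series mostly up to about 29 µM; plate controls were DMSO vehicle for no effect and 0.29 µM artemisinin for full effect; nearly all actives have a fitted effect of over 65% in size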
How it was run: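 Dd2-infected erythrocytes (0.3% parasitemia, 2.5% hematocrit final) incubated with compound 72 h at 37 C, 5% CO2; lysed with saponin/Triton buffer containing SYBR Green I, incubated overnight in the dark, then read by fluorescence (485/535 nm). Normalized to 0.29 uM artemisinin and DMSO.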

[11] = qHTS for differential inhibitors of proliferation of Plasmodium falciparum line W2 (AID 1883); settings: Potency: Plasmodium falciparum W2 proliferation inhibition;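 further: potency means the concentration at half of the fitted maximal effect; parasites grown with compound for 72 h before lysis and staining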
[12] = qHTS Assay for Modulators of Human Peripheral Myelin Protein 22 (PMP22) Expression/Activity (AID 1967; active means well fitted curve in the direction sought with a large enough effect in the signal ratio; the % refers to the signal ratio;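 further: 0% = untreated cells and 100% end not stated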)
How it was run: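 Mouse MSC80 Schwann cells carrying Pmp22 promoter–green click beetle luciferase plus EF-alpha–red luciferase control, dosed 24 h at 37 °C. Dual-filter luminescence, overlap-corrected; %Activity from green/red ratio normalised to untreated cells, concentration-response curves fitted.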

[13] = target: RecQ-like DNA helicase BLM (Homo sapiens) (UniProt P54132); experiment: qHTS Validation Assay for Inhibitors of Bloom's syndrome helicase (BLM) (AID 2364); further: potency means the concentration at half of the fitted maximal effect
How it was run: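 50 nM BLM preincubated 15 min at room temperature with compound in pH 8.0 Tris buffer containing 2.5 ug/ml poly(dI-dC); started with 200 nM TAMRA/BHQ-2 forked duplex and 2 mM ATP (final). Unwinding read as TAMRA fluorescence increase, two reads 2 h apart.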

[14] = Validation screen for small molecules that induce DNA re-replication in MCF 10A normal breast cells (AID 463097); further: potency means the concentration at half of the fitted maximal effect; nearly all actives have a fitted effect of over 60% in size
How it was run: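 MCF 10A cells exposed to compound 48 hr at 37 C, 5% CO2, then Hoechst-stained 40 min. Laser-scanning imaging of nuclear DNA content (405 nm ex, 500-530 nm em); re-replication scored as rise in nuclei with elevated fluorescence intensity.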

[15] = target: M-phase phosphoprotein 8 (Homo sapiens) (UniProt Q99549); experiment: qHTS Validation Assay for Inhibitors for MPP8 Chromodomain Interactions with Methylated Histone Tails (AID 488949); further: potency means the concentration at half of the fitted maximal effect; nearly all actives have a fitted effect of over 55% in size
How it was run: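 MPP8 (50 nM) was pre-bound to 50 nM biotinylated H3(1-18)K9me3 peptide in PBS pH 7.4 with 0.01% Tween-20. Compounds were then added for 30 min at room temperature, and complex disruption was read by AlphaScreen with streptavidin donor and nickel-chelate acceptor beads.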

[16] = target: Transient receptor potential cation channel subfamily V member 1 (Homo sapiens) (UniProt Q8NER1); experiment: HTS Assay for Compounds that Act as Enhancers of the Vanilloid Receptor 1 (AID 488979); further: 0% is about no effect
How it was run: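 TRPV1 cells loaded with Fluo-8 calcium dye; compound added and Ca2+ signal (ex 480/em 520 nm) followed 3 min, then capsaicin at EC20 added and read 2 more min to detect enhancement.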

[17] = target: Thyrotropin receptor (Homo sapiens) (UniProt P16473); experiment: qHTS Assay for Antagonists of the Thyroid Stimulating Hormone Receptor (AID 488980); further: series mostly up to about 58 µM; 0% is about no effect
How it was run: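 TSHR-transfected HEK293 cells (2000/well) in HEPES-buffered HBSS with 70 uM RO 20-1724 were stimulated with 4 nM TSH (EC80, final) in the presence of compound. cAMP was measured by HTRF competition after lysis and 30 min at RT.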

[18] = target: Thyrotropin-releasing hormone receptor (Homo sapiens) (UniProt P34981); experiment: qHTS for Small Molecule Agonists and Allosteric Enhancers of Human TRH Receptor: Validation Screen for Agonists (AID 493127;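 active means calcium activation more than 3 SD above the typical response in the agonist read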;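 further: intracellular calcium rise by fluo-8 fluorescence before TRH EC20 addition; 0% is about no effect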); settings: TRH receptor agonist cell assay; at 2 µM; hits give high values
How it was run: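 Cells 2000/well, 10% FCS, 18 h 33.5C/5% CO2 → fluo-8 Ca dye, RT 30 min–1.5 h → FDSS baseline 10 × 1 s → compound added → 230 cycles (1 s/cycle) agonist mode. TRH controls.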

[19] = target: Galactokinase (Homo sapiens) (UniProt P51570); experiment: qHTS Validation Assay for Inhibitors of Human Galactokinase (GALK) (AID 493189); further: 0% is about no effect
How it was run: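 GALK (5 nM) with 35 uM ATP and 100 uM galactose in HEPES pH 8.0 with MgCl2, NaCl, DTT and BSA. Reaction ran 1 h at room temperature. Residual ATP read by Kinase-Glo Plus luminescence.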

[20] = Validation screen for small molecules that induce DNA re-replication in SW480 colon adenocarcinoma cells (AID 504364); further: 0% is about no effect
How it was run: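 250 cells/well; compound pinned in; 48 hr, 37 C, 5% CO2; Hoechst added, 40 min; nuclear fluorescence imaged, 405 ex / 500-530 em; re-replication scored as increase in high-intensity nuclei.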

Chain of Rap guanine nucleotide exchange factor 4 (Homo sapiens) (Q8WZA2 whole entry, looked up): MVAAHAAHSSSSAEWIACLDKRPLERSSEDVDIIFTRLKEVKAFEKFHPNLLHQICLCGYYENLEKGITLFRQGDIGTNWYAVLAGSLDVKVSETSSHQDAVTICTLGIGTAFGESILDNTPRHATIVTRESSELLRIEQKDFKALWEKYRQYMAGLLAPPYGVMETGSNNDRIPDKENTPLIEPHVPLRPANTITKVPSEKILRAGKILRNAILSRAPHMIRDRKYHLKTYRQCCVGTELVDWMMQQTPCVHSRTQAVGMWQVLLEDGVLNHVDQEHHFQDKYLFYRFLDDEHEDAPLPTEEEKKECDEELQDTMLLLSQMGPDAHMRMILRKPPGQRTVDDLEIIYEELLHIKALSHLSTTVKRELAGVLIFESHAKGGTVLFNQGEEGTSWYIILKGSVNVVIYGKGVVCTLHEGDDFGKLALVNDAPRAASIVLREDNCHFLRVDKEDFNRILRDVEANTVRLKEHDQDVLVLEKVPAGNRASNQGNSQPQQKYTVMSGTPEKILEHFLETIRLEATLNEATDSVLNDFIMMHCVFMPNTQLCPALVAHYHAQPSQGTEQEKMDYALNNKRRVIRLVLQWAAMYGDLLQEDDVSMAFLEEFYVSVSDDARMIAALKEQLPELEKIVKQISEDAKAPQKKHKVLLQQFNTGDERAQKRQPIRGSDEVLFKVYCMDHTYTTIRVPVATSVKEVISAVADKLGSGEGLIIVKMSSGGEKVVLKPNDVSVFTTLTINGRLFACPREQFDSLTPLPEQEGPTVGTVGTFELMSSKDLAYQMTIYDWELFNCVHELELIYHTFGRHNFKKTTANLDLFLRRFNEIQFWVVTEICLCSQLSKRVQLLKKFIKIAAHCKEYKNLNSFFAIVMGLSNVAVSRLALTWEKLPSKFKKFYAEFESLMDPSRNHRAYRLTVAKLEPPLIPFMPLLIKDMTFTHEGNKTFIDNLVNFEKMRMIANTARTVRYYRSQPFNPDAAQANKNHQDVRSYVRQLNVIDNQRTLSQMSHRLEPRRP
Chain of Cytochrome P450 2D6 (Homo sapiens) (P10635 whole entry, looked up): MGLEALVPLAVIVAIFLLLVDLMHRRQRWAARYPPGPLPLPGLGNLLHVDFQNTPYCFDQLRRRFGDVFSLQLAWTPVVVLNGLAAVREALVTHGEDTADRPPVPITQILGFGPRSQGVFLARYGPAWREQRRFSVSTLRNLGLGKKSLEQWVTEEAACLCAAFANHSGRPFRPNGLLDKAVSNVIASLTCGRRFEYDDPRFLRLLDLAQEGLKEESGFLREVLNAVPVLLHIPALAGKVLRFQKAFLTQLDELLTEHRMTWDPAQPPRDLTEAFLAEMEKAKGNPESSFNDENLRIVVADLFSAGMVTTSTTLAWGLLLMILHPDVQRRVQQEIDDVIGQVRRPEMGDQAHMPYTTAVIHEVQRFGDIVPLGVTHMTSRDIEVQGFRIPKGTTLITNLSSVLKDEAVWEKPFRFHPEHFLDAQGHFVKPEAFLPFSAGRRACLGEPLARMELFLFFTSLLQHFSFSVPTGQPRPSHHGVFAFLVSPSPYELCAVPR
Chain of Transient receptor potential cation channel subfamily V member 1 (Homo sapiens) (Q8NER1 whole entry, looked up): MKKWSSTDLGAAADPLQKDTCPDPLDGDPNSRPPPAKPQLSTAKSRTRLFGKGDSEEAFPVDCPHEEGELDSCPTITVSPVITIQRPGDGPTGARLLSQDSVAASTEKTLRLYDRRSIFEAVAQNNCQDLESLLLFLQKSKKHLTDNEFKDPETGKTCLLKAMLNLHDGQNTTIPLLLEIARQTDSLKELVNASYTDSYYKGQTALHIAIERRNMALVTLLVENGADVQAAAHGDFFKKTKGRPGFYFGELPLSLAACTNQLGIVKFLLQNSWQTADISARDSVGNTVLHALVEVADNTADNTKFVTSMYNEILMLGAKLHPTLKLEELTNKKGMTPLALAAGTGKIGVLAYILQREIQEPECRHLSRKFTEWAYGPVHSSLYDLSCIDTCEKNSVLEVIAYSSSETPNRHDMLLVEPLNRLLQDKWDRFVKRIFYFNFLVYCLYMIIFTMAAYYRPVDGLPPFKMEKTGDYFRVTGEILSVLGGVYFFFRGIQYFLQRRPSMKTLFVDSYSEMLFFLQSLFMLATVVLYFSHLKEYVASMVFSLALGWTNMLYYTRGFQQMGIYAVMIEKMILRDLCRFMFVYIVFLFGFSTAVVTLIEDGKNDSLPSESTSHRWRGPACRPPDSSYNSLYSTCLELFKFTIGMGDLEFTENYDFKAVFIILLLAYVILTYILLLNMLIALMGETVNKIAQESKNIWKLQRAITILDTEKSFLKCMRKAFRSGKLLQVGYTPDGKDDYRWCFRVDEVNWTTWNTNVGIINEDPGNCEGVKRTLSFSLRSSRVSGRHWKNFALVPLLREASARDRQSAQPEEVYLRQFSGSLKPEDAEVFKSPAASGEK
Chain of Thyrotropin receptor (Homo sapiens) (P16473 whole entry, looked up): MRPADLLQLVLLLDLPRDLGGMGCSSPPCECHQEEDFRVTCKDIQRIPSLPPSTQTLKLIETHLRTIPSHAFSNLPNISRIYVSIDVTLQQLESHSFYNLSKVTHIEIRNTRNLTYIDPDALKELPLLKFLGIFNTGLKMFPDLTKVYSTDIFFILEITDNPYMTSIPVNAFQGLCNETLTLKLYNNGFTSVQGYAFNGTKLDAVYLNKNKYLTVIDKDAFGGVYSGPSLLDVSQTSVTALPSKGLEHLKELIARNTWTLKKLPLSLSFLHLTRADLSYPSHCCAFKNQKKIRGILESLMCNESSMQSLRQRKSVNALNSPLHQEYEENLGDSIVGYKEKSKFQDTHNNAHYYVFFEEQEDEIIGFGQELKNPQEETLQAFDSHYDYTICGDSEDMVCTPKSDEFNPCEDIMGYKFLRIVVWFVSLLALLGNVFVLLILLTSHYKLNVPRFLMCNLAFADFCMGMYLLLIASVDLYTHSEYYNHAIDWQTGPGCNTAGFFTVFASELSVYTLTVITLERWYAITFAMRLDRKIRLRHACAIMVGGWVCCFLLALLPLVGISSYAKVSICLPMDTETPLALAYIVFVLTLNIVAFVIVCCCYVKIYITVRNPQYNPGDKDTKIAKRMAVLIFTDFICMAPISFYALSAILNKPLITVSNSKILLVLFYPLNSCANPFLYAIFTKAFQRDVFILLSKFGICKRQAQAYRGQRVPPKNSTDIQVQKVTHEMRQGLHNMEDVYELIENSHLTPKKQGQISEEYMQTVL
Chain of M-phase phosphoprotein 8 (Homo sapiens) (Q99549 whole entry, looked up): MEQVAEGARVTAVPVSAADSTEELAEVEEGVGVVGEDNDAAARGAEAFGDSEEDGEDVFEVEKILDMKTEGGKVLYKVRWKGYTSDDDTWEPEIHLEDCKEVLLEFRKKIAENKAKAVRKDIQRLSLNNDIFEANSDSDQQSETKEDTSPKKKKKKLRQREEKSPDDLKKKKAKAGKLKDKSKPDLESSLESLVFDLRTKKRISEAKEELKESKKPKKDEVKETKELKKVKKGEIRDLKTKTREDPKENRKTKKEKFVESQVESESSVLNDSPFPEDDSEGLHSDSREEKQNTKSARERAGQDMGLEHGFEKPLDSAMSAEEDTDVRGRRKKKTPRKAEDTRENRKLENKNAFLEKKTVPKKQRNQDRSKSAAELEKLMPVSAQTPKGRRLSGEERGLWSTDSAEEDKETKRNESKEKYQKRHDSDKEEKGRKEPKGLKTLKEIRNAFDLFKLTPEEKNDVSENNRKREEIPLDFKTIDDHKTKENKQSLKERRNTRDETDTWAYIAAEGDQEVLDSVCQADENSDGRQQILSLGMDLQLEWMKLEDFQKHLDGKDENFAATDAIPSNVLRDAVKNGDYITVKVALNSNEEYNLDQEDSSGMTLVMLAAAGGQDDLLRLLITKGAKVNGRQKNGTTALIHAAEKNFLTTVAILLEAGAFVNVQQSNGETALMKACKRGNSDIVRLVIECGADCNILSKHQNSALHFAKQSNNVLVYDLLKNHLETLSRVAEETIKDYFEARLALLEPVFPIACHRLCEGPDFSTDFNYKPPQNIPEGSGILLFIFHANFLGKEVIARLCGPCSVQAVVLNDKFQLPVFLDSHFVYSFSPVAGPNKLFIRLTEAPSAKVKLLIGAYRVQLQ
Chain of DNA repair nuclease/redox regulator APEX1 (Homo sapiens) (P27695 whole entry, looked up): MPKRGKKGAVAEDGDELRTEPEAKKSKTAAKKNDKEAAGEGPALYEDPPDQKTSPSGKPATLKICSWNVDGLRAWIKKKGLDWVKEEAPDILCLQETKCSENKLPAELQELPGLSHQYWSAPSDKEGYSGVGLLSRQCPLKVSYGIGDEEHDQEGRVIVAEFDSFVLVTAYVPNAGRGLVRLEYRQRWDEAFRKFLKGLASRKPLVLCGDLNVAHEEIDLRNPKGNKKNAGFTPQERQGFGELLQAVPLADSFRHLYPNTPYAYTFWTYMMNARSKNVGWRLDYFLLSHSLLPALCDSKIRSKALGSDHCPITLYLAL
Chain of Galactokinase (Homo sapiens) (P51570 whole entry, looked up): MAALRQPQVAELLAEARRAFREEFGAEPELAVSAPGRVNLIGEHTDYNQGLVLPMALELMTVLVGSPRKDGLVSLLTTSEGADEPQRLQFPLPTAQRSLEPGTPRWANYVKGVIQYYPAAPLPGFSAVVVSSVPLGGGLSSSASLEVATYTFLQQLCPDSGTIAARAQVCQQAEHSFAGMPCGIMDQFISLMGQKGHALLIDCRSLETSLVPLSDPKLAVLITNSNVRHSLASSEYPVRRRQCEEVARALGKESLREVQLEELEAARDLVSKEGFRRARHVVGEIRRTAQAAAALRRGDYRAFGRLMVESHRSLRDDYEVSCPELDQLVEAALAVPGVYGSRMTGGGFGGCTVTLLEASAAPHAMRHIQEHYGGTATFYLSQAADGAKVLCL

CS(=O)(=O)CCNCc1nc(-c2ccc3ncnc(Nc4ccc(OCc5cccc(F)c5)c(Cl)c4)c3c2)cs1
inactive: Potency [1]
active: Potency [2] 15.8 µM

COc1cc(/C=C(\C#N)C(N)=O)cc(CSc2nc3ccccc3s2)c1O
active: Potency [3] 0.0251 µM

CCC(=O)O[C@H]1CC[C@H]2[C@@H]3CCc4cc(O)ccc4[C@H]3CC[C@]12C
active: Potency [4] 27.8 µM

CC(C)=CCC/C(C)=C/CC/C(C)=C/CSc1ccccc1C(=O)O
inactive: outcome [5] | Potency [6] | Potency [7] | Potency [9] | Potency [10] | outcome [12] | outcome [16] | outcome [17] | activation [18] 1.12% | outcome [19] | outcome [20]
active: Potency [8] 11.2 µM | Potency [11] 11.2 µM | Potency [13] 31.6 µM | Potency [14] 11.2 µM | Potency [15] 56.2 µM
